Compounds without any hit were thinned out: in the full panel of roughly 79,000, 15% have a hit. The source made the active and inactive calls. Rule as the data show it: active = growth inhibition above about 70%; inactive = the rest.
Assays:
[1] = NCI Yeast Anticancer Drug Screen. Data for the wt1 strain (AID 149);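 also: 0% = growth of vehicle-treated wt1 cultures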; conditions: S. cerevisiae wt1 strain (SPY 50644) growth inhibition, active compounds read high
Procedure, shortened: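 Yeast wt1 strain exposed to compounds; growth inhibition measured relative to vehicle-treated controls.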

[2] = NCI Yeast Anticancer Drug Screen. Data for the rad50EPP+ strain (AID 151);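 also: 0% = growth of vehicle-treated control cultures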; conditions: S. cerevisiae rad50 mutant strain, active compounds read high
Procedure, shortened: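 Yeast strain carrying rad50 alteration (rad50EPP+) exposed to compounds; growth inhibition measured relative to vehicle-treated controls.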

[3] = NCI Yeast Anticancer Drug Screen. Data for the mgt1 strain (AID 153); conditions: S. cerevisiae mgt1 mutant growth inhibition, active compounds read high
Procedure, shortened: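 Yeast mgt1 strain (DNA repair/cell-cycle alteration panel) exposed to compounds; growth inhibition measured relative to vehicle-treated controls.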

[4] = NCI Yeast Anticancer Drug Screen. Data for the rad50 strain (AID 155);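 also: 0% = growth of vehicle-only cultures of the same strain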; conditions: S. cerevisiae rad50 strain growth inhibition, active compounds read high
Procedure, shortened: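 Yeast carrying a defined DNA repair defect were exposed to test compounds, and growth was compared with vehicle-treated controls to give percent inhibition.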

[5] = NCI Yeast Anticancer Drug Screen. Data for the mec2-1 strain (AID 157); conditions: S. cerevisiae mec2-1 strain, active compounds read high
Procedure, shortened: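 mec2-1 yeast strain, carrying an alteration in DNA damage repair or cell cycle control, was exposed to compounds; growth inhibition was measured relative to vehicle-treated controls.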

[6] = NCI Yeast Anticancer Drug Screen. Data for the rad14 strain (AID 159);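 also: 0% = growth of vehicle-treated control cultures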; conditions: S. cerevisiae rad14 strain growth inhibition, active compounds read high
Procedure, shortened: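 Yeast cells carrying a defined DNA-repair defect were exposed to compounds, and growth inhibition was calculated relative to vehicle-treated control cultures.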

[7] = NCI Yeast Anticancer Drug Screen. Data for the sgs1 mgt1 strain (AID 161);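 also: 0% = growth of cultures given vehicle only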; conditions: S. cerevisiae sgs1 mgt1 strain, active compounds read high
Procedure, shortened: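 Compounds are added to genetically altered yeast, and growth is compared with cultures given vehicle alone to give percent inhibition.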

[8] = NCI Yeast Anticancer Drug Screen. Data for the CLN2oe strain (AID 163);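 also: 0% = growth of vehicle-only control cultures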; conditions: S. cerevisiae CLN2oe strain, active compounds read high
Procedure, shortened: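 Yeast cells carrying a defined cell-cycle control alteration were exposed to test compounds. Growth inhibition was scored against vehicle-treated control cultures.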

[9] = NCI Yeast Anticancer Drug Screen. Data for the cln2 rad14 strain (AID 165);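 also: 0% = growth equal to vehicle treated cultures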; conditions: S. cerevisiae cln2 rad14 strain, active compounds read high
Procedure, shortened: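 Yeast carrying cln2 and rad14 alterations (cell cycle control and DNA damage repair) were exposed to compounds. Growth inhibition was measured against vehicle-treated controls.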

[10] = NCI Yeast Anticancer Drug Screen. Data for the bub3 strain (AID 167); conditions: S. cerevisiae bub3 mutant strain, active compounds read high
Procedure, shortened: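 Compounds were applied to a genetically altered yeast strain carrying a cell-cycle control defect. Growth inhibition was scored against vehicle-treated controls.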

[11] = NCI Yeast Anticancer Drug Screen. Data for the wt2 strain (AID 169);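 also: 0% = growth of vehicle-treated yeast cultures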; conditions: S. cerevisiae wt2 strain growth inhibition, active compounds read high
Procedure, shortened: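 Yeast cells were exposed to test compounds, and growth inhibition was measured relative to vehicle-treated controls.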

[12] = NCI Yeast Anticancer Drug Screen. Data for the mlh1 strain (AID 171);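 also: 0% = growth of vehicle-treated control cultures of the same strain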; conditions: S. cerevisiae mlh1 strain growth inhibition, active compounds read high
Procedure, shortened: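 Yeast carrying a defined genetic alteration in DNA damage repair or cell cycle control were exposed to test compounds. Growth inhibition was measured relative to vehicle-treated controls.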

[13] = NCI Yeast Anticancer Drug Screen. Data for the sgs1 strain (AID 173);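 also: 0% = growth of vehicle-only control cultures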; conditions: S. cerevisiae sgs1 mutant, active compounds read high
Procedure, shortened: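 Yeast mutant strains carrying defined defects in DNA damage repair or cell cycle control were exposed to test compounds. Growth inhibition was scored against vehicle-treated controls.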

[14] = NCI Yeast Anticancer Drug Screen. Data for the mlh1 rad18 strain (AID 175); conditions: S. cerevisiae mlh1 rad18 strain growth inhibition, active compounds read high
Procedure, shortened: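 Growth inhibition of the yeast strain was measured after compound exposure and expressed relative to vehicle-treated controls. The strain carries defined defects in DNA damage repair.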

[15] = NCI Yeast Anticancer Drug Screen. Data for the rad18 strain (AID 177); conditions: S. cerevisiae rad18 mutant growth inhibition, active compounds read high
Procedure, shortened: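 Yeast carrying a defined DNA damage repair alteration were exposed to compounds. Growth inhibition was expressed relative to vehicle-treated controls.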

[16] = NCI Yeast Anticancer Drug Screen. Data for the rad52 strain (AID 147);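 also: 0% = growth of vehicle-treated control cultures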; conditions: S. cerevisiae rad52 mutant growth inhibition, active compounds read high
Procedure, shortened: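 Yeast strain carrying a DNA damage repair alteration was exposed to test compounds. Growth inhibition was measured relative to vehicle-treated controls.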

[17] = at 5.0 µM (retest, dose inferred, filed as 0.5)
[18] = at 50.0 µM (retest, dose inferred, filed as 5.0)

Measured: growth inhibition

N#CC(=C1C=CC(=NO)C=C1)c1ccccc1
active: [1]; at 11.0 µM 99% | [1]; at 33.0 µM 99% | [1]; at 100.0 µM 99% | [2]; at 11.0 µM 96% | [2]; at 33.0 µM 99% | [2]; at 100.0 µM 98% | [3]; at 11.0 µM 99% | [3]; at 33.0 µM 99% | [3]; at 100.0 µM 99% | [4]; at 11.0 µM 98% | [4]; at 33.0 µM 99% | [4]; [18] 99% | [4]; at 50.0 µM 99.3% | [4]; at 100.0 µM 99% | [5]; at 11.0 µM 99% | [5]; at 33.0 µM 99% | [5]; [18] 99% | [5]; at 50.0 µM 99.5% | [5]; at 100.0 µM 99% | [6]; at 11.0 µM 98% | [6]; at 33.0 µM 99% | [6]; at 100.0 µM 99% | [7]; [18] 99% | [7]; at 50.0 µM 99.4% | [8]; at 11.0 µM 97% | [8]; at 33.0 µM 99% | [8]; at 100.0 µM 99% | [9]; [18] 99% | [9]; at 50.0 µM 99.2% | [10]; at 11.0 µM 94% | [10]; at 33.0 µM 97% | [10]; [18] 99% | [10]; at 50.0 µM 99.3% | [10]; at 100.0 µM 99% | [11]; at 11.0 µM 99% | [11]; at 33.0 µM 99% | [11]; at 100.0 µM 99% | [12]; at 11.0 µM 99% | [12]; at 33.0 µM 99% | [12]; at 100.0 µM 99% | [13]; at 11.0 µM 99% | [13]; at 33.0 µM 99% | [13]; at 100.0 µM 99% | [14]; [18] 99% | [14]; at 50.0 µM 99.4% | [15]; at 11.0 µM 99% | [15]; at 33.0 µM 99% | [15]; at 100.0 µM 99%
inactive: [1]; at 1.2 µM 3% | [1]; at 3.7 µM 13% | [2]; at 1.2 µM 24% | [2]; at 3.7 µM 64% | [3]; at 1.2 µM 1% | [3]; at 3.7 µM 24% | [4]; at 1.2 µM 4% | [4]; at 3.7 µM 26% | [4]; [17] 30% | [5]; at 1.2 µM -3% | [5]; at 3.7 µM 14% | [5]; [17] 19% | [6]; at 1.2 µM 5% | [6]; at 3.7 µM 24% | [7]; [17] 35% | [8]; at 1.2 µM 2% | [8]; at 3.7 µM 10% | [9]; [17] -1% | [10]; at 1.2 µM -21% | [10]; at 3.7 µM -19% | [10]; [17] 35% | [11]; at 1.2 µM 4% | [11]; at 3.7 µM 41% | [12]; at 1.2 µM 3% | [12]; at 3.7 µM 15% | [13]; at 1.2 µM 9% | [13]; at 3.7 µM 50% | [14]; [17] 64% | [15]; at 1.2 µM 12% | [15]; at 3.7 µM 43%

CC(=O)Oc1ccc(N2C(=O)C3c4[nH]c5ccccc5c4C4CCC(C(C)(C)C)CC4C3C2=O)cc1 (stereo not drawn)
active: [16]; at 3.7 µM 87% | [16]; at 11.0 µM 96% | [16]; at 33.0 µM 96% | [16]; at 100.0 µM 90% | [4]; at 3.7 µM 91% | [4]; [17] 98% | [4]; at 11.0 µM 96% | [4]; at 33.0 µM 95% | [4]; [18] 98% | [4]; at 50.0 µM 98.5% | [4]; at 100.0 µM 92% | [5]; at 3.7 µM 71% | [5]; [17] 99% | [5]; at 11.0 µM 98% | [5]; at 33.0 µM 98% | [5]; [18] 98% | [5]; at 50.0 µM 98.5% | [5]; at 100.0 µM 95% | [6]; at 11.0 µM 97% | [6]; at 33.0 µM 97% | [6]; at 100.0 µM 95% | [7]; [17] 98% | [7]; [18] 98% | [7]; at 50.0 µM 98.5% | [8]; at 3.7 µM 92% | [8]; at 11.0 µM 98% | [8]; at 33.0 µM 97% | [8]; at 100.0 µM 97% | [10]; [17] 98% | [10]; at 11.0 µM 97% | [10]; at 33.0 µM 96% | [10]; [18] 98% | [10]; at 50.0 µM 98.5% | [10]; at 100.0 µM 94% | [11]; at 11.0 µM 98% | [11]; at 33.0 µM 98% | [11]; at 100.0 µM 96% | [12]; at 11.0 µM 98% | [12]; at 33.0 µM 97% | [12]; at 100.0 µM 94% | [13]; at 11.0 µM 97% | [13]; at 33.0 µM 97% | [13]; at 100.0 µM 94% | [14]; [17] 98% | [14]; [18] 98% | [14]; at 50.0 µM 98% | [15]; at 3.7 µM 82% | [15]; at 11.0 µM 96% | [15]; at 33.0 µM 95% | [15]; at 100.0 µM 93%
inactive: [16]; at 1.2 µM 7% | [2]; at 1.2 µM -23% | [2]; at 3.7 µM -26% | [2]; at 11.0 µM -26% | [2]; at 33.0 µM -6% | [2]; at 100.0 µM 6% | [4]; at 1.2 µM -14% | [5]; at 1.2 µM -4% | [6]; at 1.2 µM -15% | [6]; at 3.7 µM 18% | [8]; at 1.2 µM 16% | [10]; at 1.2 µM -28% | [10]; at 3.7 µM 64% | [11]; at 1.2 µM -4% | [11]; at 3.7 µM 25% | [12]; at 1.2 µM -15% | [12]; at 3.7 µM 36% | [13]; at 1.2 µM -7% | [13]; at 3.7 µM 52% | [15]; at 1.2 µM 13%
